The values below come from PubChem BioAssay.

In assay [1] the test system is Plasmodium falciparum Sir2 (PF13_0152, Sir2A). Briefly: Plasmodium falciparum Sir2A binding compounds – biochemical, small-molecule microarray, 635 nm fluorescence, primary screen (AID 1098).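 Also: score merges spot fluorescence intensity with its signal-to-noise ratio.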 As to conditions: fluorescence 635 nm, higher = more signal.
Assay [2] in a line: probe aDKK1 binding to arrayed compounds – biochemical, biotinylated probe, 635/667 nm fluorescence, primary screen (AID 1099).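 Also: score merges 667nm spot fluorescence with signal to noise across triplicate slides.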 As to conditions: small-molecule microarray, higher = more signal.
Assay [3] is described as follows: probe aCHRDL2 binding to arrayed compounds – biochemical, biotinylated probe, 635/667 nm fluorescence, primary screen (AID 1100). As to conditions: small-molecule microarray, higher = more signal.
The nature of assay [4]: change in splice reporter luminescence, either direction, cell-based, HEK293, spliceosome inhibition project, primary screen (AID 1101).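 Also: HEK293 cells carrying a splicing-competent luciferase reporter gene; test concentration not given here.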 As to conditions: HEK293 splicing luciferase reporter, 24 h, higher = more signal, called active from +8 up or from −8 down.
The target in assay [5] is Fibroblast growth factor 10 (Homo sapiens) (UniProt O15520). Kind of assay: compounds binding fibroblast growth factor 10 – biochemical, small-molecule microarray, 635 nm fluorescence, primary screen (AID 1102). As to conditions: FGF10 binding, fluorescence 635 nm, higher = more signal.
Fibroblast growth factor 10 (Homo sapiens), sequence (O15520 whole entry, looked up): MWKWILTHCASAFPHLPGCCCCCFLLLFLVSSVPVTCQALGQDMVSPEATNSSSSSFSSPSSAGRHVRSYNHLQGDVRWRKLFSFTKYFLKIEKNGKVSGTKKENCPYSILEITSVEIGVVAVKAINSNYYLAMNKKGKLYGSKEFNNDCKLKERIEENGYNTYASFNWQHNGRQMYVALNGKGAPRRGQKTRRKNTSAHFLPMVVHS
The subject of assay [6] is glycogen synthase kinase-3 (GSK3A per assay name; protocol says GSK3B). Briefly: compounds binding glycogen synthase kinase-3 – biochemical, small-molecule microarray, 635 nm fluorescence, GSK3A, primary screen (AID 1103). Also: the record names both GSK3A and GSK3B. As to conditions: fluorescence 635 nm, higher = more signal.
For assay [7], the target named is Epidermal growth factor receptor (Homo sapiens) (UniProt P00533). Briefly: compounds binding epidermal growth factor receptor – biochemical, small-molecule microarray, 635 nm fluorescence, primary screen (AID 1104).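 Also: score merges 667 nm emission intensity with spot signal to noise over triplicate slides.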 As to conditions: EGFR binding, higher = more signal.
Epidermal growth factor receptor (Homo sapiens), sequence (P00533 whole entry, looked up): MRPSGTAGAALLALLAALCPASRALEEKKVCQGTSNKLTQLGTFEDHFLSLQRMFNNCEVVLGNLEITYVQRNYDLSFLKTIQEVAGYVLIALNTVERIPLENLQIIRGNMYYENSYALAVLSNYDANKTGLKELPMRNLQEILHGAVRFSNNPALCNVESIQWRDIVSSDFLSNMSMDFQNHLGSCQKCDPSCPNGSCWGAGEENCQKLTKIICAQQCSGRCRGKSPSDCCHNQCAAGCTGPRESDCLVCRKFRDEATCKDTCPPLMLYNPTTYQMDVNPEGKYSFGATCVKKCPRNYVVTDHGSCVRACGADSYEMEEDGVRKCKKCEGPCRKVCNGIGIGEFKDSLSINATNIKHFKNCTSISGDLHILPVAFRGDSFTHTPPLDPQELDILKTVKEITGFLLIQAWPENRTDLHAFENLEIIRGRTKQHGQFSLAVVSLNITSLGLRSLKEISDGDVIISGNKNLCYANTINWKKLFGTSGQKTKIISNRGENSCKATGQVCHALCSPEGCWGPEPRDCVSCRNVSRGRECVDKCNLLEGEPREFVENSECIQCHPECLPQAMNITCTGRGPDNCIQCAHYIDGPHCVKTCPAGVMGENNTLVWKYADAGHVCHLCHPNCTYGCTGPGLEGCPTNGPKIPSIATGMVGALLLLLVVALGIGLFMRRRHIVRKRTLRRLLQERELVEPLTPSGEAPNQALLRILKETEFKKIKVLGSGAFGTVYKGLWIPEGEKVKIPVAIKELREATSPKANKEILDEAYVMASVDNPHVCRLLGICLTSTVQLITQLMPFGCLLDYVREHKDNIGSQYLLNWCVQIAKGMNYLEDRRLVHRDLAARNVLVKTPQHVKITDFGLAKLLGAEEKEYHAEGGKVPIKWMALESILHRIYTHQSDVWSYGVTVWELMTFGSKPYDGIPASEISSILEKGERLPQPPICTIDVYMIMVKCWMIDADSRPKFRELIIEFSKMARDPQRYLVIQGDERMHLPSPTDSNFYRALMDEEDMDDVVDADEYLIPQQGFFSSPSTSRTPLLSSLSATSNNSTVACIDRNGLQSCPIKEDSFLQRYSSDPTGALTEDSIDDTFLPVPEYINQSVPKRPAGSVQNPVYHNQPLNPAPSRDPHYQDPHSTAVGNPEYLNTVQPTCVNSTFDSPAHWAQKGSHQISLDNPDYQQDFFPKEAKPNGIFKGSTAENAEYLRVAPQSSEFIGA
The target in assay [8] is Follistatin-related protein 3 (Homo sapiens) (UniProt O95633). Kind of assay: compounds binding follistatin-related protein 3 – biochemical, small-molecule microarray, 635 nm fluorescence, primary screen (AID 1105).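 Also: score merges emission near 667 nm and signal to noise per printed spot across three slides.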 As to conditions: FSTL3 binding, higher = more signal.
Follistatin-related protein 3 (Homo sapiens), sequence (O95633 whole entry, looked up): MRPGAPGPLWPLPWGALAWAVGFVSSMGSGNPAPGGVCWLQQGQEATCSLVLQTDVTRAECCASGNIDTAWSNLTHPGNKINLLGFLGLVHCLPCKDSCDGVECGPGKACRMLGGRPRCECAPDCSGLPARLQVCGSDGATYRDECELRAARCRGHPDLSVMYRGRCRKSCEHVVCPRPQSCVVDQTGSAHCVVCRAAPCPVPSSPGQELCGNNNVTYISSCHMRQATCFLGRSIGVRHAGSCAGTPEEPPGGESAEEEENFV
For assay [9], the target named is Dickkopf-related protein 1 (Homo sapiens) (UniProt O94907). Kind of assay: small molecules binding DKK1 protein – biochemical, small-molecule microarray, 635 nm fluorescence scan, primary screen (AID 1106).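 Also: score merges emission near 667 nm with signal to noise over three replicate slides.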 As to conditions: higher = more signal.
Dickkopf-related protein 1 (Homo sapiens), sequence (O94907 whole entry, looked up): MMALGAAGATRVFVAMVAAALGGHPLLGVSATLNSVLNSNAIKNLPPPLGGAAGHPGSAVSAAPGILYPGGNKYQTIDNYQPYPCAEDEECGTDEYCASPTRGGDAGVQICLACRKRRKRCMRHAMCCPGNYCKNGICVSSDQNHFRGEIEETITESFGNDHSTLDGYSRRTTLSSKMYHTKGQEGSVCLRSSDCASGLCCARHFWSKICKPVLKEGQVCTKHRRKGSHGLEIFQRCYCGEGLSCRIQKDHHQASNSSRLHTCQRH
Assay [10] concerns Inhibin beta A chain (activin A). Kind of assay: small molecules binding activin A – biochemical, small-molecule microarray, 635 nm fluorescence scan, primary screen (AID 1107).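 Also: mouse activin A protein probed at 4.33 µg/mL on printed slides; score merges bound-protein fluorescence near 667 nm with spot signal-to-noise.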 As to conditions: INHBA, higher = more signal.
In assay [11] the test system is Human papillomavirus type 1a protein E7 (residues 44-93). Kind of assay: small molecules binding HPV E7 44-93 – biochemical, small-molecule microarray, residues 44-93, 635 nm fluorescence, primary screen (AID 1108).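 Also: E7 fragment applied at 1 µg/mL in TBST for 1 h at 4 C; score combines spot fluorescence with its signal to noise ratio.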 As to conditions: fluorescence 635 nm, higher = more signal.
Assay [12] can be described thus: hepatitis C replication reporter changes, two-sided – Huh7 cells, luciferase reporter, HCV replication inhibitor project, primary screen (AID 1109).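 Also: huh7 hepatoma cells harbouring a luciferase neomycin HCV replicon reporter; luciferase luminescence as measure of HCV replicon replication; test concentration not given here.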 As to conditions: Huh7 HCV replicon luciferase reporter, 48 h; higher = more signal.
The target in assay [13] is Left-right determination factor 2 (Homo sapiens) (UniProt O00292). Kind of assay: small molecules binding LEFTY2 protein – biochemical, small-molecule microarray, 635 nm fluorescence scan, primary screen (AID 1110). As to conditions: higher = more signal.
Left-right determination factor 2 (Homo sapiens), sequence (O00292 whole entry, looked up): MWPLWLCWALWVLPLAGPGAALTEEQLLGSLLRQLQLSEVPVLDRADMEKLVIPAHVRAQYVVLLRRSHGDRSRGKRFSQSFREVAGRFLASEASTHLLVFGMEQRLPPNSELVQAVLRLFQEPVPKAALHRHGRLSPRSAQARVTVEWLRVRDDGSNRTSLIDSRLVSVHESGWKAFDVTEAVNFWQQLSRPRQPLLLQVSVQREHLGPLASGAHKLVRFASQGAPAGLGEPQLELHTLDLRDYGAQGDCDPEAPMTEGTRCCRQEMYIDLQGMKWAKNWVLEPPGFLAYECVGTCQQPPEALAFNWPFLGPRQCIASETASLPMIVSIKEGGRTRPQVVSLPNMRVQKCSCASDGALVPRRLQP
For assay [14], the target named is Calmodulin-1 (Homo sapiens) (UniProt P0DP23). Briefly: small molecules binding calmodulin-1 with EGTA – biochemical, small-molecule microarray, Cy5-labelled CALM1, profiling panel (AID 1111).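 Also: labelled calmodulin applied in Tris saline Tween buffer holding calcium plus EGTA and DTT.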 As to conditions: Cy5-CALM1 binding fluorescence, higher = more signal.
The target is the same in assay [15]. Briefly: small molecules binding Ca-loaded calmodulin-1 – biochemical, small-molecule microarray, Cy5-labelled CALM1, plus calcium, artefact control for SMM control-protein annotation, profiling panel (AID 1112).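 Also: score merges spot fluorescence with signal to noise from triplicate slides.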 As to conditions: Cy5-CALM1 binding fluorescence, higher = more signal.
The nature of assay [16]: probe aWnt5a binding to arrayed compounds – biochemical, biotinylated probe, 635/667 nm fluorescence, primary screen (AID 1113).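 Also: score merges 667 nm fluorescence intensity with signal-to-noise per printed feature.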 As to conditions: small-molecule microarray, higher = more signal.
Assay [17] in a line: probe aShh binding to arrayed compounds – biochemical, biotinylated probe, 635/667 nm fluorescence, primary screen (AID 1114).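 Also: probe is biotin-labelled aShh protein from a stem cell growth factor screen; measures binding of labelled protein to compounds printed on the slide; score merges feature fluorescence at 667 nm with signal-to-noise.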 As to conditions: small-molecule microarray, higher = more signal.
The nature of assay [18]: probe aNog binding to arrayed compounds – biochemical, biotinylated probe, 635/667 nm fluorescence, primary screen (AID 1115).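 Also: probe is biotinylated aNog protein used at 0.15 µg/mL for 1 h at 4 C; z-score combines 667 nm fluorescence of each spot with its signal to noise.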 As to conditions: small-molecule microarray, higher = more signal.
The target in assay [19] is Torsin-1A-interacting protein 1 (Homo sapiens) (UniProt Q5JTV8). Briefly: compound microarray binding of lysate hLAP1 – cell lysate, small-molecule microarray, COS7 lysate, 635/667 nm fluorescence, primary screen (AID 1116). As to conditions: 635 nm fluorescence, higher = more signal.
Torsin-1A-interacting protein 1 (Homo sapiens), sequence (Q5JTV8 whole entry, looked up): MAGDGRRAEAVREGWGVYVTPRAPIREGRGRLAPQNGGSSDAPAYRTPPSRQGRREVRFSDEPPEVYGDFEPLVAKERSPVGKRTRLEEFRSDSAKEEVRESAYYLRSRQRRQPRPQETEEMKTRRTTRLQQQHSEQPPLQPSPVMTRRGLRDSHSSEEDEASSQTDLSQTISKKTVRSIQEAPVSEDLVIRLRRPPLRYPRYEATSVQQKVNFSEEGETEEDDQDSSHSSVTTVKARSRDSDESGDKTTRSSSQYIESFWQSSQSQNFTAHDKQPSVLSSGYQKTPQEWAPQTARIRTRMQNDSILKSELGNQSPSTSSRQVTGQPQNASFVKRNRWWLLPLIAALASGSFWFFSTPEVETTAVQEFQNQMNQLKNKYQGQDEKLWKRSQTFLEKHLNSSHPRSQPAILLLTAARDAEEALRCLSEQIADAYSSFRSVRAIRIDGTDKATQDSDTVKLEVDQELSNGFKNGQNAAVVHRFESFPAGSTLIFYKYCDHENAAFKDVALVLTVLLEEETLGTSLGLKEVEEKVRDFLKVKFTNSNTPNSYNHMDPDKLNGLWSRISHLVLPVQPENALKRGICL
Assay [20] deals with Alpha-bungarotoxin (Bungarus multicinctus) (UniProt P60615). Briefly: compounds binding labelled alpha-BTX control protein – biochemical, small-molecule microarray, Alexa647 label, 635/667 nm fluorescence, artefact control for SMM control protein annotation, profiling panel (AID 1117). As to conditions: alpha-BTX-A647 binding fluorescence, higher = more signal.
Alpha-bungarotoxin (Bungarus multicinctus), sequence (P60615 whole entry, looked up): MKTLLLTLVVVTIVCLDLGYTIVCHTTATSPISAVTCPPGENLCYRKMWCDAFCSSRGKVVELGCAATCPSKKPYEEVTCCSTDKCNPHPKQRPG

Calls of active or inactive are those of the source.

Turning to `C=CCC(OC(C)=O)[C@@H]1[C@@H](N(Cc2ccc(-c3cccc(C(F)(F)F)c3)o2)C(=O)c2ccc(C)cc2)c2cc(OCCCO)ccc2N1C(=O)Cc1ccc(OC)cc1` (stereo not given in full), the composite z-score in [1] was 1.1; in assay [2], -0.145; in [3], -0.0583; in [5], -0.0938; in [6], -0.808; in assay [7] it was -0.0424. For the same compound, the composite z-score in assay [8] is 0.345; in assay [9], 0.0682; in assay [10], 0.975; in assay [11], -0.918; in [13], -0.115; in assay [14], -0.697. In addition, the composite z-score is -1.06 in assay [15]; 0.0327 in assay [16]; -0.439 in assay [17]; -0.565 in assay [18]; 0.163 in [19]; -0.056 in assay [20]. The z-score in assay [4] was -0.0858 (inactive); in assay [12], -0.466.

Consider `CC(C)[C@H]1NC(=O)[C@@]23C(=O)N[C@@H](Cc4ccccc4)C2[C@H](C)[C@@]2(C)O[C@H]2C3/C=C/C/C=C\CNC(=O)[C@H](Cc2ccccc2)NC1=O` (stereo not given in full), for which the composite z-score in [1] is 0.205; in assay [2], -0.38; in assay [3], -0.481; in [5] it was 1.37; in assay [6] it was 1.08; in assay [7], 0.512. In addition, the composite z-score was 1.44 in assay [8]; 0.336 in [9]; 1.12 in [10]; 1.33 in assay [11]; 0.736 in [13]; -0.28 in [14]. Also, the composite z-score in assay [15] is -0.584; in assay [16] it was -0.158; in [17], -0.0553; in [18], -0.505; in assay [19], 0.512; in assay [20] it was 0.807. Moreover, the z-score in assay [4] was 0.0723 (inactive); in assay [12], -0.26.

As for `O=C1C2C=CC(C(O)C=Cc3ccc([N+](=O)[O-])cc3)N(Nc3ccccc3)C2C(=O)N1c1ccccc1` (stereo not given), the composite z-score in [1] was 1.37; in assay [2], -0.0814; in assay [3], 0.689; in [5], 1.07; in assay [6], 1.16; in assay [7], 0.244. For the same compound, the composite z-score in [8] worked out at 1.31; in assay [9] it was 0.419; in assay [10] it was 1.06; in [11], 1.36; in assay [13], 0.0857; in assay [14], 1.37. In addition, the composite z-score in assay [15] was -0.0507; in [16], 0.0037; in [17], -0.0866; in [18] it was -0.397; in assay [19], 0.568; in assay [20], 0.742. The results for the z-score in [4] and in [12] were 0.649 (inactive) and -0.486, respectively.

With `CO[C@H]1O[C@H](CO)[C@@H](OC(=O)c2ccc(Br)cc2)[C@@H]2OC(=O)[C@H](Cc3ccccc3)C/C=C/C[C@@H](Cc3ccccc3)C(=O)O[C@@H]12`, the composite z-score in [1] was 1.14; in assay [2], -0.407; in [3], 0.0962; in assay [5] it was 0.583; in assay [6], 0.186; in [7], 0.287. Also, the composite z-score is 0.435 in [8]; 0.214 in [9]; 1.24 in [10]; 0.79 in [11]; 0.109 in assay [13]; 0.575 in assay [14]. Moreover, the composite z-score in assay [15] is -0.662; in [16], -0.275; in assay [17] it was -0.23; in assay [18], -0.542; in assay [19], 0.706; in [20] it was 0.142. Besides, the figures for the z-score in [4] and in assay [12] were -0.511 (inactive) and -3.01, respectively.

For `COC(=O)[C@@]1(Cc2ccc(F)cc2)[C@H]2c3cc(C(=O)N(C)C)n(Cc4c(CO)[nH]cc(C)c4=O)c3C[C@H]2CN1C(=O)c1ccccc1`, the composite z-score in assay [1] is -0.0424; in assay [2], 0.617; in [3], 0.721; in assay [5], 0.663; in assay [6], -0.271; in assay [7], 0.0656. Moreover, the composite z-score in assay [8] was -0.217; in [9], -0.12; in assay [10] it was 0.693; in assay [11], -0.275; in assay [13], -0.104; in assay [14], 0.263. The composite z-score in assay [15] was -0.184; in assay [16], 0.0375; in [17] it was 0.649; in assay [18] it was 1.38; in assay [19], 1.16; in [20] it was 0.0084. Moreover, the z-score was -0.73 (inactive) in [4] and -0.573 in assay [12].

Turning to `COC(=O)[C@@]1(Cc2ccccc2CN=[N+]=[N-])N=C(c2ccc(OCCCO)cc2)O[C@H]1c1ccccc1CN=[N+]=[N-]`, the composite z-score is 1.32 in assay [1]; -0.0486 in [2]; 1.02 in assay [3]; -0.304 in [5]; -0.568 in assay [6]; -1.48 in assay [7]. Moreover, the composite z-score in [8] was -0.774; in assay [9], -1.02; in assay [10], -0.0879; in [11], 0.445; in [13] it was -2.01; in assay [14], 0.0829. The composite z-score was 0.526 in assay [15]; 0.0733 in [16]; -0.156 in assay [17]; 0.96 in [18]; 1.1 in [19]; 0.0937 in [20]. The values for the z-score in [4] and in [12] were -1.34 (inactive) and -2.92, respectively.
